A short description of assay [1]: NCI Yeast Anticancer Drug Screen. Data for the rad50 strain (AID 155).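 Also: 0% = growth of vehicle-only cultures of the same strain.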 The following applies: S. cerevisiae rad50 strain growth inhibition, hits give high values. Summed up: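 Compounds were tested on a yeast strain with an engineered DNA damage repair alteration; the reported value is growth inhibition normalised to vehicle treatment.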
A short description of assay [2]: NCI Yeast Anticancer Drug Screen. Data for the mec2-1 strain (AID 157). The following applies: S. cerevisiae mec2-1 strain, hits give high values. Summed up:
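Readout is yeast growth inhibition, normalised to vehicle-treated controls, in the mec2-1 strain exposed to compound.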

Assay [3] can be described thus: NCI Yeast Anticancer Drug Screen. Data for the sgs1 mgt1 strain (AID 161).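 Also: 0% = growth of cultures given vehicle only.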 The note with it: S. cerevisiae sgs1 mgt1 strain, hits give high values. The gist of the method: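 Yeast cells carrying a defined DNA-repair defect were exposed to test compounds. Growth inhibition was measured relative to vehicle-treated controls.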
The nature of assay [4]: NCI Yeast Anticancer Drug Screen. Data for the cln2 rad14 strain (AID 165).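 Also: 0% = growth equal to vehicle treated cultures.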 The note with it: S. cerevisiae cln2 rad14 strain, hits give high values. The gist of the method: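 Relative to vehicle controls, growth inhibition of compound-treated cln2 rad14 yeast was recorded.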
The nature of assay [5]: NCI Yeast Anticancer Drug Screen. Data for the bub3 strain (AID 167). The note with it: S. cerevisiae bub3 mutant strain, hits give high values. Summed up:
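Growth of a checkpoint-deficient yeast mutant is measured after compound exposure. Values represent inhibition relative to vehicle.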

The nature of assay [6]: NCI Yeast Anticancer Drug Screen. Data for the mlh1 rad18 strain (AID 175). The note with it: S. cerevisiae mlh1 rad18 strain growth inhibition, hits give high values. The gist of the method: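 Test agents were incubated with a yeast strain of defined genotype (DNA damage repair defect). Inhibition of growth was derived by comparison with vehicle-exposed cultures.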
The mark [7] stands for this setting: at 5.0 µM (retest, dose inferred, filed as 0.5).
The mark [8] stands for this setting: at 50.0 µM (retest, dose inferred, filed as 5.0).

Each structure is given as a SMILES string. Compounds without any hit were thinned out: in the full panel of roughly 79,000, 15% have a hit. Unmarked numbers belong to inactive results. Activity calls are given as the source filed them. Rule as the data show it: active = growth inhibition above about 70%; inactive = the rest.

Turning to `Cc1ccc(NC(=S)C#N)cc1Cl`, the growth inhibition was 46% in assay [1] (setting [7]); 44% in assay [1] (setting [8]); 56.7% in assay [1] (at 50.0 µM); 34% in assay [2] (setting [7]); 44% in assay [2] (setting [8]); 43.4% in assay [2] (at 50.0 µM). The growth inhibition is 41% in assay [3] (setting [7]); 60% in assay [3] (setting [8]); 77.3% (active) in assay [3] (at 50.0 µM); 37% in assay [4] (setting [7]); 40% in assay [4] (setting [8]); 46.1% in assay [4] (at 50.0 µM). The growth inhibition is 46% in assay [5] (setting [7]); 45% in assay [5] (setting [8]); 69.9% in assay [5] (at 50.0 µM); 45% in assay [6] (setting [7]); 53% in assay [6] (setting [8]); 4.7% in assay [6] (at 50.0 µM).
Consider `N#Cc1c2ccccc2nc2ccccc12`, for which the growth inhibition in assay [1] (setting [7]) is 37%; in assay [1] (setting [8]), 45%; in assay [1] (at 50.0 µM), 85.9% (active); in assay [2] (setting [7]), 21%; in assay [2] (setting [8]), 19%; in assay [2] (at 50.0 µM) it was 16.9%. The growth inhibition is -1% in assay [3] (setting [7]); 37% in assay [3] (setting [8]); 30.1% in assay [3] (at 50.0 µM); 2% in assay [4] (setting [7]); 3% in assay [4] (setting [8]); 19.6% in assay [4] (at 50.0 µM). Besides, the growth inhibition in assay [5] (setting [7]) was 5%; in assay [5] (setting [8]) it was 12%; in assay [5] (at 50.0 µM) it was 28.4%; in assay [6] (setting [7]) it was 1%; in assay [6] (setting [8]) it was 17%; in assay [6] (at 50.0 µM), 74.2% (active).
For the compound `C=C(C(N)=O)C(N)C(=O)O` (configuration not stated), the growth inhibition in assay [1] (setting [7]) was -5%; in assay [1] (setting [8]), 9%; in assay [1] (at 50.0 µM), -20.1%; in assay [2] (setting [7]), 6%; in assay [2] (setting [8]) it was -2%; in assay [2] (at 50.0 µM), 9.85%. Besides, the growth inhibition in assay [3] (setting [7]) is -1%; in assay [3] (setting [8]), 0%; in assay [3] (at 50.0 µM), 13.1%; in assay [4] (setting [7]), 9%; in assay [4] (setting [8]), 2%; in assay [4] (at 50.0 µM), -7.4%. Besides, the growth inhibition in assay [5] (setting [7]) was -16%; in assay [5] (setting [8]), -2%; in assay [5] (at 50.0 µM), 40.5%; in assay [6] (setting [7]) it was 11%; in assay [6] (setting [8]), 32%; in assay [6] (at 50.0 µM) it was 7.45%.
In the case of `O=C(O)CCCOc1cc(-c2ccccc2F)nc2cc3c(cc12)OCO3`, the growth inhibition in assay [1] (setting [7]) was 11%; in assay [1] (setting [8]) it was 36%; in assay [1] (at 50.0 µM), 76.8% (active); in assay [2] (setting [7]) it was 3%; in assay [2] (setting [8]), 31%; in assay [2] (at 50.0 µM), 80.8% (active). Moreover, the growth inhibition in assay [3] (setting [7]) was 13%; in assay [3] (setting [8]) it was 27%; in assay [3] (at 50.0 µM), 71% (active); in assay [4] (setting [7]) it was 5%; in assay [4] (setting [8]), 46%; in assay [4] (at 50.0 µM), 71.3% (active). The growth inhibition was 9% in assay [5] (setting [7]); 47% in assay [5] (setting [8]); 77.9% (active) in assay [5] (at 50.0 µM); 7% in assay [6] (setting [7]); 52% in assay [6] (setting [8]); 54% in assay [6] (at 50.0 µM).
As to `COc1cc(N(CCC#N)CCC#N)ccc1/C(N=Nc1ccc(C(=O)O)cc1)=N/NC(=O)c1cc(Br)ccc1O`, the growth inhibition is 9% in assay [1] (setting [7]); 26% in assay [1] (setting [8]); 74.8% (active) in assay [1] (at 50.0 µM); 12% in assay [2] (setting [7]); 24% in assay [2] (setting [8]); 62.1% in assay [2] (at 50.0 µM). Also, the growth inhibition in assay [3] (setting [7]) was -13%; in assay [3] (setting [8]), 20%; in assay [3] (at 50.0 µM) it was 25.7%; in assay [4] (setting [7]) it was 6%; in assay [4] (setting [8]) it was 12%; in assay [4] (at 50.0 µM), 34%. For the same compound, the growth inhibition in assay [5] (setting [7]) is 14%; in assay [5] (setting [8]) it was 40%; in assay [5] (at 50.0 µM), 59.2%; in assay [6] (setting [7]), 8%; in assay [6] (setting [8]) it was 21%; in assay [6] (at 50.0 µM) it was 50.3%.
Turning to `Cc1cc2cccnc2c2ncccc12`, the growth inhibition in assay [1] (setting [7]) is 34%; in assay [1] (setting [8]), 98% (active); in assay [1] (at 50.0 µM) it was 99% (active); in assay [2] (setting [7]), 9%; in assay [2] (setting [8]) it was 99% (active); in assay [2] (at 50.0 µM), 99.2% (active). Also, the growth inhibition is 5% in assay [3] (setting [7]); 98% (active) in assay [3] (setting [8]); 99.1% (active) in assay [3] (at 50.0 µM); -9% in assay [4] (setting [7]); 98% (active) in assay [4] (setting [8]); 97.5% (active) in assay [4] (at 50.0 µM). The growth inhibition in assay [5] (setting [7]) is 21%; in assay [5] (setting [8]) it was 99% (active); in assay [5] (at 50.0 µM) it was 99.3% (active); in assay [6] (setting [7]), 25%; in assay [6] (setting [8]) it was 99% (active); in assay [6] (at 50.0 µM) it was 98.7% (active).
Consider `CN(C)c1ccc(/C=C/c2sc3ccc4ccccc4c3[n+]2C)cc1`, for which the growth inhibition was 97% (active) in assay [1] (setting [7]); 96% (active) in assay [1] (setting [8]); 89.1% (active) in assay [1] (at 50.0 µM); 99% (active) in assay [2] (setting [7]); 98% (active) in assay [2] (setting [8]); 89.7% (active) in assay [2] (at 50.0 µM). Moreover, the growth inhibition in assay [3] (setting [7]) was 100% (active); in assay [3] (setting [8]) it was 98% (active); in assay [3] (at 50.0 µM) it was 90.2% (active); in assay [4] (setting [7]), 99% (active); in assay [4] (setting [8]) it was 97% (active); in assay [4] (at 50.0 µM), 89.5% (active). Further, the growth inhibition in assay [5] (setting [7]) was 99% (active); in assay [5] (setting [8]), 97% (active); in assay [5] (at 50.0 µM), 89.8% (active); in assay [6] (setting [7]), 98% (active); in assay [6] (setting [8]), 97% (active); in assay [6] (at 50.0 µM), 89.2% (active).
For the compound `CCCCCC/C=C1\CCC(CN2CCCC2)C1=O` (configuration not stated), the growth inhibition was 52% in assay [1] (setting [7]); 97% (active) in assay [1] (setting [8]); 91% (active) in assay [1] (at 50.0 µM); 33% in assay [2] (setting [7]); 99% (active) in assay [2] (setting [8]); 70.7% (active) in assay [2] (at 50.0 µM). Moreover, the growth inhibition was 59% in assay [3] (setting [7]); 96% (active) in assay [3] (setting [8]); 90.4% (active) in assay [3] (at 50.0 µM); 71% (active) in assay [4] (setting [7]); 87% (active) in assay [4] (setting [8]); 81.9% (active) in assay [4] (at 50.0 µM). The growth inhibition was 66% in assay [5] (setting [7]); 99% (active) in assay [5] (setting [8]); 79.5% (active) in assay [5] (at 50.0 µM); 78% (active) in assay [6] (setting [7]); 98% (active) in assay [6] (setting [8]); 89.2% (active) in assay [6] (at 50.0 µM).
As for `O=[N+]([O-])c1ccc(C2N(Cc3ccc(Cl)cc3)CCN2Cc2ccc(Cl)cc2)cc1`, the growth inhibition is 58% in assay [1] (setting [7]); 94% (active) in assay [1] (setting [8]); 82.2% (active) in assay [1] (at 50.0 µM); 48% in assay [2] (setting [7]); 97% (active) in assay [2] (setting [8]); 56.5% in assay [2] (at 50.0 µM). The growth inhibition in assay [3] (setting [7]) was 79% (active); in assay [3] (setting [8]), 100% (active); in assay [3] (at 50.0 µM), 85.8% (active); in assay [4] (setting [7]), 51%; in assay [4] (setting [8]), 95% (active); in assay [4] (at 50.0 µM) it was 64.5%. Further, the growth inhibition is 78% (active) in assay [5] (setting [7]); 99% (active) in assay [5] (setting [8]); 87.6% (active) in assay [5] (at 50.0 µM); 79% (active) in assay [6] (setting [7]); 98% (active) in assay [6] (setting [8]); 79.8% (active) in assay [6] (at 50.0 µM).

The record behind these values is PubChem BioAssay (NCI).
